HTT ATP protect: qHTS Multiplex Assay to Identify Dual Action Probes in a Cell Model of Huntington: Cytoprotection (ATP); PC12 HTT-Q103 induced, cytoprotection, ATP luminescence, 40 h; Potency, µM (series often up to 56.4 µM), without a hit: cytoprotection (ATP increase), actives largely listed as activators; 230,000 tested, 0.14% active; AID 1471, 2008; further: potency means the concentration at half of the fitted maximal effect; % of control where 0% means no effect; nearly all actives have a fitted effect of over 45% in size
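PC12 cells with ecdysone-inducible HTT exon 1 Q103-GFP, induced with 100 nM tebufenozide and co-treated with library compounds in a dose series (1536-well, 1500 cells/well). Cytoprotection read as ATP content by ATPlite luminescence.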
HPGD block: qHTS Assay for Inhibitors of HPGD (15-Hydroxyprostaglandin Dehydrogenase); Potency, µM, without a hit: top-dose activity change, negative = inhibition, usual class: inhibitors; 150,000 tested, 4.3% active; purified HPGD, NADH fluorescence kinetic, PGE2 substrate; 15-hydroxyprostaglandin dehydrogenase [NAD(+)] (Homo sapiens), P15428; active means well fitted inhibition curve with a large enough effect, not every such curve was filed as active; inconclusive means small, poorly fitted or top-dose-only effect, or another doubt; inactive means no such curve, though single readings can be large or run the other way; further: potency means the concentration at half of the fitted maximal effect; on the % scale 0 is the no-effect control and ±100 the full control effect
Target sequence (P15428 whole entry, looked up): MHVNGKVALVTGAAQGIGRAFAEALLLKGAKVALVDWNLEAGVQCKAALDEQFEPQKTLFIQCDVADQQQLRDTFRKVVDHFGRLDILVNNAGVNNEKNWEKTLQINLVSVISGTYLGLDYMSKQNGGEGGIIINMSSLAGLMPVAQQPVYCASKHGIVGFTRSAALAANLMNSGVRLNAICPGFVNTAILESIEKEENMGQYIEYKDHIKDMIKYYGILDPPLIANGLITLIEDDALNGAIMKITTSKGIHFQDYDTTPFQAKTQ
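20 nM HPGD preincubated 15 min at room temperature with compound in 50 mM Tris-HCl pH 8, 0.01% Tween 20. Started with 1 mM NAD+ and 30 uM prostaglandin E2; NADH fluorescence (360/450 nm) read 5 times over 30-s intervals, last minus first.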
HTT aggregate: qHTS Multiplex Assay to Identify Dual Action Probes in a Cell Model of Huntington: Aggregate Formation (GFP); PC12 HttQ103-GFP aggregates, Acumen cytometry, 40 h; 220,000 tested, 1.1% active; AID 1688, 2009; Potency, µM (top dose mostly 46.1 µM), without a hit: top-dose activity change, negative = inhibition, hits mostly inhibitors; further: potency means the concentration at half of the fitted maximal effect; on the % scale 0 is the no-effect control and ±100 the full control effect; nearly all actives have a fitted effect of over 60% in size
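Read-out: GFP aggregate count by laser scanning cytometer (488 nm excitation, 500-530 nm emission, 1–25 µm objects >6 SD above background). Cells: PC12, inducible HTTex1-Q103-GFP, 100 nM tebufenozide; compounds titrated.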
ALDH1A1 block: qHTS Assay for Inhibitors of Aldehyde Dehydrogenase 1 (ALDH1A1); 220,000 tested, 7.3% active; Potency, µM (top dose mostly 75.3 µM), without a hit: top-dose activity, negative = inhibition, most hits filed as inhibitors; Purified ALDH1A1, NADH fluorescence, propionaldehyde substrate; Aldehyde dehydrogenase 1A1 (Homo sapiens), P00352; active means well fitted inhibition curve with a large enough effect, not every such curve was filed as active; inconclusive means small, poorly fitted or top-dose-only effect, or another doubt; inactive means no such curve, though single readings can be large or run the other way;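 further: potency means the concentration at half of the fitted maximal effect; plate controls were no enzyme wells and a reference inhibitor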
Target sequence (P00352 whole entry, looked up): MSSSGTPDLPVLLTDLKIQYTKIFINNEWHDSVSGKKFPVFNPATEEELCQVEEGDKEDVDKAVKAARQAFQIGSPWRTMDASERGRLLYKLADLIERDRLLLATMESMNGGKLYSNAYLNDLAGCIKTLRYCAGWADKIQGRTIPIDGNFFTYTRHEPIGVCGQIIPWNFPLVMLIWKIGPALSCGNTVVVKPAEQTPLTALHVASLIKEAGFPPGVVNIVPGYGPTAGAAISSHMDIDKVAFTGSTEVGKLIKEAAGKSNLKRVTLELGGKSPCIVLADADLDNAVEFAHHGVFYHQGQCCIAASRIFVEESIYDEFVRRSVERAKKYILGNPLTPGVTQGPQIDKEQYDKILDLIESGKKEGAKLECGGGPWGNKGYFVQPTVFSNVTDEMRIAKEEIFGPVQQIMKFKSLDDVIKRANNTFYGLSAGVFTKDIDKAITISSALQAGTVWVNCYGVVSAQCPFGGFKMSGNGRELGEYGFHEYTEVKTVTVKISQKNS
PNC inhibitor: High Content Assay for Compounds that inhibit the Assembly of the Perinucleolar Compartment. activity change (PNC), negative = inhibition, % at 10 µM. 140,000 tested, 3.1% active. PC3M PTB-GFP, PNC prevalence imaging, 16 h; active compounds read low. AID 2417, 2010;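 active means readout at or below -70, meaning at least 70% loss of cells showing the perinucleolar compartment, a nuclear body marking cancer cells; inconclusive means readout between -30 and a set limit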;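 further: plate controls were DMSO wells for no effect and camptothecin positive control wells for full effect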
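PC3M cells stably expressing PTB-GFP, 750–1000 cells/well, treated 16 h at 37 °C with compound (23 nl of library stock), in duplicate. After paraformaldehyde fixation and Hoechst stain, imaged at 20x; PNC prevalence scored by image analysis.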
CBFb RUNX1 block: qHTS Assay for Compounds Blocking the Interaction Between CBF-beta and RUNX1 for the Treatment of Acute Myeloid Leukemia. 230,000 tested, under 10 active. Runt-related transcription factor 1 (Homo sapiens) + Core-binding factor subunit beta …. Potency, µM (series often up to 59.8 µM), without a hit: top-dose activity, negative = inhibition, most hits filed as inhibitors. AlphaScreen CBFb-His/RUNX1-biotin binding, biochemical. AID 1477, 2009; further: % of control where 0% means no effect
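Proteins preincubated together for 20 min at RT before compound addition; 15 min later, nickel and streptavidin beads were added and left 90 min prior to AlphaScreen measurement.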
* = called active by the depositor; ? = inconclusive; . = no result given; ! = not active in a repeat; [ ] = remark or other dose. In the library only some 11% were active in any assay of this set; here they are far more common. Unless noted, the call rests on the fitted dose curve; in most records, active means well fitted curve in the direction sought with a large enough effect; inconclusive means small, poorly fitted or top-dose-only effect, or another doubt; inactive means no such curve, though single readings can be large; an effect the other way counts as inactive or inconclusive.

SMILES | HTT ATP protect | HPGD block | HTT aggregate | ALDH1A1 block | PNC inhibitor | CBFb RUNX1 block
CCOc1ccc(NC(=O)Cn2nnc(-c3ccccc3NC(=O)CC)n2)cc1 | 3.0% | -13.1% | -3.0% | -3.8% | -84.2* | 2.1%
Nc1ncnc2c([C@@H]3O[C@@H](CO)[C@H](O)[C@@H]3O)nsc12 | -51.7%[10 µM] | -5.1% | . | -12.5%[13.5 µM] | . | .
Cc1cc(C)c(Nc2cc(S(=O)(=O)O)c(N)c3c2C(=O)c2ccccc2C3=O)c(C)c1 | 24.6%[10 µM] | ? | 21.1% | 25.1µM* | 1.0 | .
COc1ccc(CN(N=O)C2CC(=O)N(c3ccc(OC)cc3)C2=O)cc1 (stereo not drawn) | 7.0%[10 µM] | . | 32.8%[9.22 µM] | . | . | -2.8%
COCCn1cnc2c(c1=O)c1nc3ccccc3nc1n2/N=C/c1ccco1 | -28.9%[10 µM] | . | -11.3%[9.22 µM] | . | . | 3.7%
Cc1nc2cncnc2n(-c2ccccc2)c1=O | -6.3% | -18.9% | . | ? | . | .
O=c1c(-c2ccc(F)cc2)nc2cnc(N3CCOCC3)nc2n1Cc1cccs1 | -5.9% | . | . | ? | . | .
CCCn1c(-c2ccc(F)cc2)nc2c(NCCN3CCOCC3)nc(C)nc21 | -51.9% | -15.7% | . | -6.4% | . | 15.7%
COc1ccc(C2C3=C(CCCC3=O)Nc3nc(SCc4ccccc4)nn32)cc1OC (stereo not drawn) | 37.6%[10 µM] | -16.1% | 13.5% | 1.8% | -85.8* | 7.7%
CCOCCCNC(=O)C(c1ccc(OC)cc1)N(Cc1cccs1)C(=O)CNC(C)=O (stereo not drawn) | -11.4% | . | 1.3% | -5.1% | . | 4.1%
Cc1cc(C(=O)Nn2c(-c3ccc(Br)cc3)nc3ccccc3c2=O)ccc1[N+](=O)[O-] | 8.2%[10 µM] | -6.8% | 35.5µM* | 1.5% | 18.8 | -7.6%
CCCCC#Cc1nc(N)c2ncn([C@@H]3O[C@H](C(=O)NCC)[C@@H](O)[C@H]3O)c2n1 | . | -7.2% | . | 7.94µM* | . | -3.3%
Cc1cc2nc(SCC(=O)N(C)C)c3c(c2cc1C)CCCC3 | -22.4% | -23.6% | -5.9% | -8.6% | ? | -4.6%
O=C(O)/C=C\C(=O)Nc1ncn[nH]1 | -2.0%[10 µM] | -0.4% | . | -7.7%[13.5 µM] | . | .
CCOC(=O)N1CCN(C(=O)c2ccc3c(SCC(=O)O)c4c(nc3c2)CCCC4)CC1 | -8.6% | -4.4% | 4.4% | -6.0% | -7.6 | 3.8%
O=C(CSCc1ccc(F)cc1)NC1CCCC1 | 15.5%[10 µM] | -18.9% | -11.6% | -5.2% | -1.2 | 5.6%
O=[N+]([O-])c1ccccc1S(=O)(=O)N1CCN(CC2CC3C=CC2C3)CC1 (stereo not drawn) | -42.6% | . | -3.3% | 14.1µM* | . | -7.0%
CCNC(=S)NNC(=O)c1csc2c1CCC(C)C2 (stereo not drawn) | 1.1% | -10.1% | -19.9% | -5.9% | -12.8 | -0.9%
COc1ccc(C(=O)On2c(-c3ccc(Br)cc3)nc3ccccc3c2=O)cc1 | 3.1%[10 µM] | -10.7% | -9.1% | ? | -6.4 | 13.8%
Cc1cc(-c2n[nH]c(=S)n2/N=C/c2sccc2C)n[nH]1 | -3.0%[10 µM] | 22.4µM* | -10.0% | -3.9% | -22.8 | 5.6%
O=C(NCCc1ccccc1)C1c2ccccc2C(=O)N1Cc1cccs1 (stereo not drawn) | 18.5% | . | -5.9% | 12.6µM* | . | 3.4%
O=[N+]([O-])c1c(C(Cl)Cl)nn(-c2ccccc2)c1N1CCOCC1 | 3.6%[10 µM] | . | 6.9%[9.22 µM] | -8.2% | . | -8.2%
CN(C)CCN(C)Cc1ccccc1Sc1cccc2ccccc12 | -0.9%[10 µM] | -14.3% | 13.8% | ? | 13.4 | -0.4%
O=C(CN1CCN(c2ccc(O)cc2)CC1)Nc1cc(S(=O)(=O)N2CCCC2)ccc1Cl | -51.2% | . | 5.4% | 14.1µM* | . | ?
CCCNC(=O)c1cc(-c2ccco2)on1 | 1.58µM* | ? | 7.0% | ? | -25.6 | 9.5%
SMILES | HTT ATP protect | HPGD block | HTT aggregate | ALDH1A1 block | PNC inhibitor | CBFb RUNX1 block
Cc1ccc(C)c(/C(O)=C2\C(=O)C(=O)N(Cc3cccnc3)C2c2cccnc2)c1 (stereo not drawn) | -8.2% | 25.1µM* | 2.3% | ? | 5.4 | -2.5%
Cc1ccc(NC(=O)c2cc(N3C(=O)C4CCCCC4C3=O)ccc2N2CCOCC2)cc1 (stereo not drawn) | -7.0%[10 µM] | . | -3.7%[9.22 µM] | 22.4µM* | . | 4.2%
O=C(O)CCC/C=C\C/C=C\C=C\[C@@H](O)C/C=C\CCCCCO | -15.8% | -1.7% | . | -6.7% | . | 6.3%
CCCCCCCCCCCCCCCCn1cc[n+](C)c1 | -40.8%[10 µM] | . | 12.6µM*! | 2.5% | . | 9.3%
Cc1ccsc1/C=N/NC(=O)c1cc(-c2ccncc2)nc2ccccc12 | . | -20.6% | ? | ? | -109.0* | -4.6%
COc1cccc(CN2CCN(S(=O)(=O)c3ccc(Br)cc3)CC2)c1 | -17.3% | -4.2% | ? | 0.0% | -2.4 | 8.5%
CCCCNC(=O)c1cc2c(=O)n3cccc(C)c3nc2n1C | 0.0% | ? | -3.4% | ? | -20.3 | -0.3%
O=C(Nc1ccccc1)c1ccc2nc(-c3ccco3)c(-c3ccco3)nc2c1 | -33.4% | 5.01µM* | ? | 0.178µM* | 21.4 | 0.4%
C/C(=C\C(=O)c1ccc(Cl)cc1Cl)N(C)C | 12.7% | . | -6.4% | 5.62µM* | . | -3.9%
Cc1csc(NC(=O)CSc2ccc3nnc(CCNS(=O)(=O)c4ccccc4)n3n2)n1 | 14.7%[10 µM] | -12.2% | -2.0% | 6.8% | 26.4 | 0.0%
Cc1nc(SCC(=O)Nc2ccccc2)c2oc3ccccc3c2n1 | -20.7%[0.074 µM] | . | -0.5% | ? | ? | -2.3%
O=C1CC(N2CCN(Cc3ccccc3)CC2)C(=O)N1c1ccc2c(c1)OCCO2 (stereo not drawn) | 8.6% | -5.0% | -3.7% | 7.08µM* | ? | -0.3%
Cc1ccc(-c2cc(C(=O)N/N=C/c3c(C)nn(-c4ccccc4)c3C)n[nH]2)s1 | -67.2%[10 µM] | ? | -5.1% | ? | -115.1* | -4.8%
COc1ccc(-c2nn3c(C4CCCCC4)nnc3s2)cc1OC | -67.5% | ? | -26.1% | 12.6µM* | 24.8 | -3.9%
